Source: ChEMBL document CHEMBL3988442, “University of Dundee, Small-Polar-MMV Screening Library” (2021)
The campaign covered roughly 48,000 compounds. About 13,000 (27%) showed an effect of 50% or more. This is one part of the list.

The compounds below were run on Wolbachia pipientis (assay: Anti-Wolbachia Cell-Based Screen). Details: 5 µM.
Assay type: functional
Design: scale not given: in the data most compounds retested in dose-response had high values

SMILES | Percent Effect [%]
CC(OCC(F)(F)F)C(=O)N1CCCCC1 (configuration not stated) | -2.646
NC(=O)CSCCC(=O)NCC1CC1 | 101.8
O=C(NCC1CC1)c1n[nH]c2c1CNCC2.O=C(O)C(F)(F)F.O=C(O)C(F)(F)F | -32.44
Cc1cc(C(=O)Nc2ccc(OC3CCOCC3)c(C)c2)[nH]n1 | -9.28
CCN(CC)Cc1cn2c(n1)CN(Cc1c(C)noc1C)CC2.O=C(O)C(F)(F)F.O=C(O)C(F)(F)F | 104
Cc1cc(=O)n(C)cc1NC(=O)Cc1cc(F)ccc1F | 0.6087
O=C(C1CCOCC1)N1C[C@@H]2OCCN(CCN3CCCC3)[C@@H]2C1 | -5.298
O=C(c1ccc(Br)o1)N1CCCCC1Cn1cccn1 (configuration not stated) | 0.8504
Cc1ccc(NC(=O)CN2CCCNC2=O)c(SC(F)(F)F)c1 | -6.443
CS(=O)(=O)c1nccn1CCOc1ccc(F)cc1Cl | 1.333
Cc1nc2c(c(N3CC=CC3)n1)CCN(c1ncccc1C(N)=O)CC2 | -4.106
Cc1cc(CNS(=O)(=O)CCCC#N)ccc1N(C)C | 89.17
O=C(O)CNc1cc(-c2nccnc2N2CCCC2)c2cc[nH]c2n1 | 94.3
Cc1nc(C2CCCN2CC(=O)Nc2c(C)n[nH]c2C)no1 (configuration not stated) | 89.73
CC(=O)N1CCC(NC(=O)NCCCc2cn[nH]c2C)CC1 | -4.714
COc1ccc(C)cc1S(=O)(=O)NCC(c1cccn1C)N(C)C (configuration not stated) | 4.095
Cc1ncc(C)c(N2CCCC(CO)(Cc3cccc(Cl)c3)C2)n1 (configuration not stated) | -4.145
CCn1ncnc1C(C)NC(=O)C1CCN(C(=O)COC)CC1 (configuration not stated) | 0.6867
CN(CCCc1cc(-c2ccc(F)cc2)n(C)n1)CC(=O)NC(N)=O | 129.4
CCC(CC)N(Cc1ccc2c(c1)OCO2)C(=O)c1ccc(=O)n(C)c1 | -1.967
O=C(c1ccc2c(c1)[nH]c(=O)n2[C@H]1CC[C@H](O)CC1)N1CCOCC1 | 1.877
COCCOc1ccccc1C(=O)N1CCCCC1c1nccs1 (configuration not stated) | 1.225
Cc1cnn(CC(C)NCc2nc(-c3cccnc3)no2)c1 (configuration not stated) | 10.95

SMILES | Percent Effect [%]
Cc1ccc(CN(C)C(=O)CN2CCCC(Cn3cncn3)C2)cc1 (configuration not stated) | 90.35
Cn1cccc1C(=O)N1CCC2(CCN(C(=O)c3cccnc3)C2)CC1.O=C(O)C(F)(F)F | 51.82
O=C(c1cc2c([nH]c1=O)CCC2)N1CCCC1c1ccccn1 (configuration not stated) | -3.505
CCO[C@H]1CCN(S(=O)(=O)c2cn(C)cn2)[C@H]1Cc1ccccc1.O=C(O)C(F)(F)F | -2.456
O=C(NCCc1nnc2n1CCC2)c1ccccc1OC1CCCC1 | -0.3605
Cc1cc(C(=O)N2CC[C@H](OCC3CC3)[C@@H]2Cc2cccnc2)no1 | -4.828
Cc1noc(C)c1CCC(=O)N1CCCN(Cc2cscn2)CC1 | -9.58
Cc1c(NC(=O)NC2CCCC2)cccc1C(=O)N1CCSCC1 | 1.099
O=C(CC1CCC2(CC1)CCN(Cc1ccncc1)CC2)N1CCCC1.O=C(O)C(F)(F)F | 108.9
O=C(c1csnn1)N1CCc2ccccc21 | 9.308
Cn1nc(Cn2cccn2)c2c1CN(C1CCOCC1)C2.O=C(O)C(F)(F)F | 2.859
CC(=O)Nc1nc(-c2ccc(F)cc2)c[nH]1 | 8.711
CCc1ncc(C(=O)NCC2CCN(Cc3ccncc3)CC2)cn1 | -2.292
Cc1ccc(SCCN(C)C(=O)c2cn([C@H]3CC[C@@H](N)CC3)nn2)cc1 | 1.127
COCCc1noc(Cn2ccc3ncccc3c2=O)n1 | -12.09
OCCNc1cc(-c2nccnc2N2CCCC2)c2cc[nH]c2n1 | 104.7
CN(Cc1nnc2ccccn12)C(=O)NC1CCCCC1 | -15.02
CSCCC(=O)N1CCC(c2nccn2Cc2cscn2)CC1 | -27.24
O=C(O)C(F)(F)F.O=C([C@H]1CCCO1)N1CCOC2(CCCN(c3ncccc3F)C2)C1 (some centres not stated) | 94.35
Cc1nn(C)cc1CN(Cc1ccccn1)Cc1ccccc1Cl | 76.4
COC1CCCN(CCCc2cn[nH]c2)C1 (configuration not stated) | -27.42
CCCc1cc(CN(C)C2CSCCSC2)n[nH]1 | -33.01
CCOc1cccc(CNc2cnn(CC(C)C)c2CC)c1 | -19.91

SMILES | Percent Effect [%]
CCOC(=O)N1CCC(C(=O)Nc2nnc(C(F)(F)F)[nH]2)CC1 | 5.698
CC(C)Cc1cc(NC(=O)c2cccnc2)n(C)n1 | 95.88
COc1ccc(CC(=O)Nc2c(C)nc(N3CCCC3)nc2C)cc1 | 3.23
O=C(NCC1CC1)C1CN(C(=O)c2cnccn2)CC12CCOCC2 (configuration not stated) | -1.801
Cl.O=C(O)CC1CN(Cc2ccccc2)CCO1 (configuration not stated) | -7.682
O=C(c1cnccn1)N1CCn2cnc(COCC3CC3)c2C1 | -16.54
CC(C)c1cc(NCC(O)CO)n2nccc2n1 (configuration not stated) | 7.798
O=S(=O)(c1cccnc1)N1CCN(CC(O)c2ccccc2)CC1 (configuration not stated) | 2.359
Cc1nccn1C1CCCN(C(=O)c2ccc3c(c2)COC3)C1 (configuration not stated) | 0.6755
CC1CCN(CCNC(=O)C2CCN(S(N)(=O)=O)CC2)CC1 | -8.736
Cc1noc(C(C)C)c1C(=O)NCC(c1cccs1)N(C)C (configuration not stated) | 102.8
CN(C)c1ncc(-c2cc(C(=O)NCCC#N)n(CC3CC3)c2)cn1.O=C(O)C(F)(F)F | 101.1
CN1CC(=O)N(c2cccc(F)c2)CC12CCN(Cc1cncn1C)C2.O=C(O)C(F)(F)F.O=C(O)C(F)(F)F (configuration not stated) | -8.718
CCC(C)NC(=O)c1ccccc1-n1cnnn1 (configuration not stated) | -7.012
Cl.O=C(Cn1c(-c2ccco2)cc2cccnc21)N1CCCC1 | 109.6
O=C(NS(=O)(=O)c1cccc(C(F)(F)F)c1)c1cnsn1 | 1.908
CCc1nnc2n1CCN(C(=O)COCCc1ccccc1)C2 | -3.602
Cc1ccc(CN(CC(=O)N2CCOC(C)C2)C2CC2)cc1 (configuration not stated) | 133.3
CN(Cc1ccco1)C[C@H]1OC[C@@H]2CCN(Cc3ccncc3)C[C@@H]21.O=C(O)C(F)(F)F.O=C(O)C(F)(F)F.O=C(O)C(F)(F)F | -1.908
CC(C)Cc1noc(CN2CCCN(C(=O)c3cccc(Cl)c3)CC2)n1 | -52.16
CCn1ncc2c1C(COC)N(C(=O)c1ccc3c(c1)OCO3)CC2.O=C(O)C(F)(F)F (configuration not stated) | 10.43
